Source: PubChem BioAssay (EPA / NIEHS)
Results filed as inconclusive are left out. Activity calls are given as the source filed them. The calls were made as follows, unless noted: active = hit-call score of the fitted dose curve at least 0.9, where 1 is the maximum; inactive = score below 0.9.

Key:
[1] = target: human Thyroid Receptor alpha (THRa1), THRA (gene 7067) (UniProt P10827); assay: ATG_THRa1_TRANS: Attagene TRANS-FACTORIAL HepG2 Assay for human Thyroid Receptor alpha (THRa1) (AID 2283014; active = hit-call score of the fitted dose curve at least 0.9, where 1 is the maximum)
human Thyroid Receptor alpha (THRa1), THRA (gene 7067), sequence (P10827 whole entry, looked up, the tested form may be a part): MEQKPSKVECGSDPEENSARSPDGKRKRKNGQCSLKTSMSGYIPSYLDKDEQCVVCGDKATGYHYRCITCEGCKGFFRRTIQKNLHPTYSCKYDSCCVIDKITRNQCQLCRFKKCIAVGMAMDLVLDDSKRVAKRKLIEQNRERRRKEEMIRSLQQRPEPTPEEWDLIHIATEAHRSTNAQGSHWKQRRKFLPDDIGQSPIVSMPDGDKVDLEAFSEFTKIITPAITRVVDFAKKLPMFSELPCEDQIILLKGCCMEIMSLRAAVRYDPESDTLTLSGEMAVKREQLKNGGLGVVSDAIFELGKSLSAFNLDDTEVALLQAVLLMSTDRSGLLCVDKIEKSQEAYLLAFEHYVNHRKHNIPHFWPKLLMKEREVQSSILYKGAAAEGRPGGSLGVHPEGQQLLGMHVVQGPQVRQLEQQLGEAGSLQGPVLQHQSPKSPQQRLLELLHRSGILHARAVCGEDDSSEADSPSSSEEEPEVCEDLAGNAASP
How it was run: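 Reporter transcript induction, read by capillary electrophoresis of 6-FAM-labelled RT-PCR products, reflects activity of a transfected THRa1-Gal4 fusion in HepG2 liver cells. Cells were dosed for 24 h; activity was fitted in the positive direction against DMSO.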

[2] = read-out: E-selectin (Homo sapiens) (UniProt P16581); assay: BSK_3C_Eselectin: BioMAP Diversity Plus: 3C Assay for Eselectin Biomarker Activity (AID 2283015); conditions: primary human endothelial cells (HUVEC); actives raise or lower the signal
How it was run: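 ELISA read-out of E-selectin on endothelial monolayers after 24 h chemical treatment. Human umbilical vein primary cells served as the system, with DMSO defining baseline activity for bidirectional fitting.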

[3] = read-out: Interleukin-1 alpha (IL1a), IL1A (gene 3552); assay: BSK_BE3C_IL1a: BioMAP Diversity Plus: BE3C Assay for Interleukin-1 alpha (IL1a) Biomarker Activity (AID 2283016); conditions: primary human bronchial epithelial cells; actives raise or lower the signal
How it was run: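 Human primary bronchial epithelial cells, 24 h chemical exposure; IL-1a quantified by ELISA, fitted bidirectionally against DMSO. Cytotoxicity assessed in parallel by SRB total-protein staining at the time of measurement.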

[4] = read-out: Monocyte Chemoattractant Protein-1 (MCP1), CCL2 (gene 6347); assay: BSK_3C_MCP1: BioMAP Diversity Plus: 3C Assay for Monocyte Chemoattractant Protein-1 (MCP1) Biomarker Activity (AID 2283017); conditions: primary human endothelial cells (HUVEC); actives raise or lower the signal
How it was run: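 ELISA read-out of MCP-1 from human umbilical vein endothelial cell cultures harvested 24 h post-dosing. Gain or loss of signal was fitted relative to DMSO.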

[5] = read-out: Monocyte Chemoattractant Protein-1 (MCP1), CCL2 (gene 6347); assay: BSK_4H_MCP1: BioMAP Diversity Plus: 4H Assay for Monocyte Chemoattractant Protein-1 (MCP1) Biomarker Activity (AID 2283018); conditions: primary human endothelial cells (HUVEC); actives raise or lower the signal
How it was run: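 Human umbilical vein endothelial cells (4H system) exposed to chemicals for 24 h in 96-well format. MCP-1 measured by ELISA; bidirectional fitting against DMSO, with SRB total-protein staining in parallel cultures for cytotoxicity.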

[6] = read-out: Human Leukocyte Antigen - DR isotype (HLADR), HLA-DRA (gene 3122); assay: BSK_3C_HLADR: BioMAP Diversity Plus: 3C Assay for Human Leukocyte Antigen - DR isotype (HLADR) Biomarker Activity (AID 2283019); conditions: primary human endothelial cells (HUVEC); actives raise or lower the signal
How it was run: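 ELISA readout of surface HLA-DR on human umbilical vein endothelium, taken 24 h after chemical treatment. Gain- and loss-of-signal were both fitted relative to DMSO.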

[7] = read-out: Interleukin-8 (IL8), CXCL8 (gene 3576); assay: BSK_3C_IL8: BioMAP Diversity Plus: 3C Assay for Interleukin-8 (IL8) Biomarker Activity (AID 2283020); conditions: primary human endothelial cells (HUVEC); actives raise or lower the signal
How it was run: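 Primary human umbilical vein endothelial cells were dosed for 24 h. IL-8 was quantified by ELISA and fitted bidirectionally against DMSO. Cytotoxicity was assessed in parallel cultures by SRB staining at 560 nm.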

[8] = read-out: Monokine induced gamma interferon (MIG), CXCL9 (gene 4283); assay: BSK_3C_MIG: BioMAP Diversity Plus: 3C Assay for Monokine induced gamma interferon (MIG) Biomarker Activity (AID 2283021); conditions: primary human endothelial cells (HUVEC); actives raise or lower the signal;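 as to AC50: MIG protein level measured by immunoassay in the treated endothelial cultures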
How it was run: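 HUVEC primary endothelial cultures dosed with chemical; MIG quantified by ELISA at 24 h. Data fitted bidirectionally against DMSO control, with parallel SRB total-protein staining for cytotoxicity.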

[9] = target: human Vitamin D Receptor (VDR), VDR (gene 7421) (UniProt P11473); assay: ATG_VDR_TRANS: Attagene TRANS-FACTORIAL HepG2 Assay for human Vitamin D Receptor (VDR) (AID 2283022; active = hit-call score of the fitted dose curve at least 0.9, where 1 is the maximum)
human Vitamin D Receptor (VDR), VDR (gene 7421), sequence (P11473 whole entry, looked up, the tested form may be a part): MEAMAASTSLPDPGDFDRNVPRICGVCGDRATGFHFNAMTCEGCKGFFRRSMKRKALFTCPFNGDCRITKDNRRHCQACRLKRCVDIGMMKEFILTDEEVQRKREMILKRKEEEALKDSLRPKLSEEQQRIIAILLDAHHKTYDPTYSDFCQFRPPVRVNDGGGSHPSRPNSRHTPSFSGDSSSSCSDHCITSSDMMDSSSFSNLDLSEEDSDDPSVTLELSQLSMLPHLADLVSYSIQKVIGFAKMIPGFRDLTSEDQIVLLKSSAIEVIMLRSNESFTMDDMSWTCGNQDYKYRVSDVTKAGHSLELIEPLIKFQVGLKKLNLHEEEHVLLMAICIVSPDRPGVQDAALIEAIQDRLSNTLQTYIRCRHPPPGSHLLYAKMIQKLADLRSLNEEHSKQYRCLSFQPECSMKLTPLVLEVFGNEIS
How it was run: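 Steps: transfect HepG2 with GAL4-UAS-driven reporter constructs; dose compounds 24 h; isolate RNA, reverse-transcribe, PCR-amplify with 6-FAM-labelled primer extension and HpaI digestion; quantify fragments by capillary electrophoresis relative to DMSO.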

[10] = BSK_3C_SRB: Viability Assessment in the BioMAP Diversity Plus: 3C Assay (AID 2283023); conditions: primary human endothelial cells (HUVEC);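 also: fitted both ways against DMSO so a hit may be signal rise or drop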
How it was run: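 Absorbance at 560 nm of sulforhodamine B-stained (0.1%) total protein served as a cytotoxicity readout in human umbilical vein endothelial cells, 24 h after chemical treatment. Signal was fitted bidirectionally relative to DMSO.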

[11] = read-out: Matrix Metallopeptidase 1 (MMP1), MMP1 (gene 4312); assay: BSK_BE3C_MMP1: BioMAP Diversity Plus: BE3C Assay for Matrix Metallopeptidase 1 (MMP1) Biomarker Activity (AID 2283024); conditions: primary human bronchial epithelial cells; actives raise or lower the signal
How it was run: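 Human primary bronchial epithelial cells (BE3C system) dosed for 24 h; MMP-1 quantified by ELISA. Bidirectional fit against DMSO; cytotoxicity tracked in parallel cultures by SRB total-protein staining.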

[12] = BSK_3C_Vis: BioMAP Diversity Plus: 3C Assay for Morphology Visualization (AID 2283025); conditions: primary human endothelial cells (HUVEC);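 also: light microscopy image of cell morphology used as background control; fitted both ways so gain or loss versus DMSO counts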
How it was run: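 Human umbilical vein endothelial cell morphology was inspected by light microscopy 24 h after chemical dosing; scored bidirectionally relative to DMSO.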

[13] = read-out: Pselectin, SELP (gene 6403); assay: BSK_4H_Pselectin: BioMAP Diversity Plus: 4H Assay for Pselectin Biomarker Activity (AID 2283026); conditions: primary human endothelial cells (HUVEC); actives raise or lower the signal
How it was run: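 Primary human umbilical vein endothelial cells were treated 24 h, and cell-surface P-selectin was then quantified by ELISA. Bidirectional fit versus DMSO; cytotoxicity checked in parallel cultures by SRB total-protein staining.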

[14] = BSK_4H_SRB: Viability Assessment in the BioMAP Diversity Plus: 4H Assay (AID 2283027); conditions: primary human endothelial cells (HUVEC);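 also: cells exposed to compound for 24 h before staining; curves fitted both ways versus DMSO so AC50 may be loss or gain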
How it was run: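 Human umbilical vein endothelial cells, 24 h after chemical dosing; total protein measured by 0.1% sulforhodamine B staining after 10% TCA fixation, read at 560 nm. Bidirectional fitting against DMSO.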

[15] = BSK_BE3C_SRB: Viability Assessment in the BioMAP Diversity Plus: BE3C Assay (AID 2283028); conditions: primary human bronchial epithelial cells;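 also: fitted both ways so AC50 may mark signal gain or loss versus DMSO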
How it was run: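 Cells (human bronchial epithelial, primary) are treated with chemicals, and after 24 h the parallel cultures are fixed in 10% TCA. These are then stained with 0.1% SRB and read at 560 nm. Gain or loss of signal is fitted relative to DMSO.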

[16] = read-out: Thrombomodulin, THBD (gene 7056); assay: BSK_3C_Thrombomodulin: BioMAP Diversity Plus: 3C Assay for Thrombomodulin Biomarker Activity (AID 2283029); conditions: primary human endothelial cells (HUVEC); actives raise or lower the signal
How it was run: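 Human umbilical vein endothelial cells were exposed to chemicals for 24 h; cell-surface thrombomodulin quantified by ELISA, with bidirectional fitting against DMSO baseline.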

[17] = read-out: Urokinase-type plasminogen activator receptor (uPAR), PLAUR (gene 5329); assay: BSK_4H_uPAR: BioMAP Diversity Plus: 4H Assay for Urokinase-type plasminogen activator receptor (uPAR) Biomarker Activity (AID 2283030); conditions: primary human endothelial cells (HUVEC); actives raise or lower the signal
How it was run: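 Cell-surface uPAR ELISA signal, measured 24 h after dosing human umbilical vein endothelial cells, was analyzed with bidirectional fitting relative to DMSO. Parallel SRB staining of total protein tracked overt cytotoxicity.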

E-selectin (Homo sapiens), sequence (P16581 whole entry, looked up): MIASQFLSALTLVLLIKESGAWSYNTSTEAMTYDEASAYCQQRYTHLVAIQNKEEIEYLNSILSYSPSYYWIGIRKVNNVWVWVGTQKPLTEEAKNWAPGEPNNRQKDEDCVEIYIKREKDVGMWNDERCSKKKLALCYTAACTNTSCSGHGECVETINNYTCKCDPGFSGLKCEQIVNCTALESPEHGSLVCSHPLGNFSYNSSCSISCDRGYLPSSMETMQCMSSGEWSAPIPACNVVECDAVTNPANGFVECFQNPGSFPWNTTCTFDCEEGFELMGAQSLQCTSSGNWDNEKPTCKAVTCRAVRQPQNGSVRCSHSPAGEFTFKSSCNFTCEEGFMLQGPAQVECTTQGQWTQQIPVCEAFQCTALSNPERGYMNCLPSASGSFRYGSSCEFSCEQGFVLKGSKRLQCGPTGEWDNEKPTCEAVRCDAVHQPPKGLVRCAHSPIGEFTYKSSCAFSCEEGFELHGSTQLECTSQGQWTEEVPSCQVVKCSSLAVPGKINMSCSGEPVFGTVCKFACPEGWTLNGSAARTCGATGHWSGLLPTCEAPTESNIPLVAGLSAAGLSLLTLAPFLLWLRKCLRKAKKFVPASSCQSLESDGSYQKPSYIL

O=[N+]([O-])c1ccc(C=Cc2ccc([N+](=O)[O-])cc2S(=O)(=O)O)c(S(=O)(=O)O)c1
outcome [1]: inactive

C=C(C)C(=O)O[C@H]1C[C@@H]2CC[C@@]1(C)C2(C)C
AC50 [2]: 15.1 µM (active)
AC50 [3]: 20 µM (active)
AC50 [4]: 20 µM (active)
AC50 [5]: 5.54 µM (active)
AC50 [6]: 9.37 µM (active)
AC50 [7]: 20 µM (active)
AC50 [8]: 34.7 µM (active)
outcome [9]: inactive
AC50 [10]: 13.8 µM (active)
AC50 [11]: 20 µM (active)
AC50 [12]: 12.5 µM (active)
AC50 [13]: 11.3 µM (active)
AC50 [14]: 10.9 µM (active)
AC50 [15]: 34.7 µM (active)
outcome [16]: inactive
AC50 [17]: 9.5 µM (active)

c1cc(C(c2ccc(OCC3CO3)cc2)c2ccc(OCC3CO3)cc2)ccc1OCC1CO1 (configuration not stated)
outcome [9]: inactive

CC(=O)O[C@H](CC(=O)[O-])C[N+](C)(C)C
outcome [1]: inactive

CCCCCCCCC
outcome [1]: inactive
outcome [9]: inactive

CC(C)(COC(=O)c1ccccc1)COC(=O)c1ccccc1
outcome [1]: inactive
AC50 [2]: 20 µM (active)
outcome [3]: inactive
AC50 [4]: 34.4 µM (active)
AC50 [5]: 11.3 µM (active)
AC50 [6]: 27.8 µM (active)
outcome [7]: inactive
outcome [8]: inactive
AC50 [10]: 26.8 µM (active)
outcome [11]: inactive
AC50 [12]: 38.9 µM (active)
AC50 [13]: 31.7 µM (active)
AC50 [14]: 23.2 µM (active)
outcome [16]: inactive
outcome [17]: inactive

C=C(C)C(=O)O
outcome [9]: inactive
